Compounds without any hit were thinned out: in the full panel of roughly 83,000, 20% have a hit.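 A percent growth of 40 corresponds to 60% growth inhibition; 0 means no net growth; -100 means all cells died. Active threshold: below 10.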 Values without a mark were called inactive. Active and inactive are the calls of the source.
Test system: MDA-MB-468 breast
Assay: NCI-60 one-dose screen, 48 h (100 = growth as untreated, 0 = no growth, -100 = all killed)
Conditions: 10 µM unless noted

SMILES: CCCCN1C=CCN(CCCC)C1
- growth: -1.66% (active)

SMILES: Nc1cc2c(cc1Cl)C(=O)c1ccccc1C2=O
- growth: 70.2%

SMILES: NC1=NC(c2cccc(Br)c2)c2sc3ccc(Cl)cc3c2N1 (stereo unspecified)
- growth: 87.4%

SMILES: O=C(Cc1ccccn1)C(F)(F)C(F)(F)C(F)(F)F
- growth: 115%

SMILES: CCN(CC)c1ccc(/C=C/C=C2\NC(=O)NC2=O)cc1
- growth: -5.35% (active)

SMILES: C[C@H]1[C@H]2[C@H]3CC[C@@H]4[C@@]5(C)CC[C@H](O)C(C)(C)[C@@H]5CC[C@@]4(C)[C@]3(C)CC[C@]23CO[C@]1(C)[C@@H](C(=O)/C=C\c1ccco1)C3
- growth: 19.3%

SMILES: C#CCN1C(=O)/C(=c2\sc3n(c2=O)NC2C(N=3)N(CC)C(=O)N2CC)c2ccccc21 (stereo unspecified)
- growth: 10.8%

SMILES: COc1cc(/C=C(/C)C[N+](=O)[O-])ccc1O
- growth: 57.9%

SMILES: CCC(/C=C\C(C)=O)CC
- growth: 102%

SMILES: COc1ccc(N2CCC(=O)NC2=S)cc1
- growth: 100%

SMILES: Cc1ccc2c(n1)C(=O)C(Cl)=C(Nc1cccc(C(=O)OC(C)(C)C)c1)C2=O
- growth: -57.7% (active)

SMILES: CCOC(=O)c1cnn(-c2nc(-c3ccc(F)cc3)c(C#N)c(N3CCOCC3)n2)c1N
- growth: 92.6%

SMILES: COc1cccc2c1C(=O)c1c(O)c3c(c(O)c1C2=O)C[C@](O)(C(=O)CO)C[C@H]3O[C@@H]1C[C@@H](NC(=O)CCCN(C)C2(c3ccc(F)cc3)CC3CCC2C3)[C@H](O)[C@@H](C)O1 (stereo partly specified)
- growth: -82.4% (active)

SMILES: Cc1c(O)cc(-c2cnc(Nc3ccccc3)s2)c(O)c1C
- growth: 57.4%

SMILES: COC(=O)c1ccc2c(c1)c1c(C)c3cnccc3c(C)c1n2C
- growth: -38% (active)

SMILES: CC(=O)O[C@H]1[C@@H]2OC(=O)C(CSc3ccccc3)[C@@H]2C[C@H]2O[C@]2(C)CC/C=C(\C)CCC[C@@H]1C (stereo partly specified)
- growth: -10% (active)

SMILES: CC(=O)OC(C)c1cccc(C#N)c1 (stereo unspecified)
- growth: 105%

SMILES: CCOC(=O)C(NC(=O)C(Cl)Cl)C(O)c1ccccc1 (stereo unspecified)
- growth: 102%

SMILES: C/C(=C(/C)C1CC1CCN(C(=O)c1ccc([N+](=O)[O-])cc1)S(=O)(=O)c1ccc(C)cc1)C1CCCCC1 (stereo unspecified)
- growth: 82.5%

SMILES: Cc1ccc(S(=O)(=O)c2nc(-c3ccccc3)oc2S(C)=O)cc1 (stereo unspecified)
- growth: -59% (active)

SMILES: OC(Cc1cccnc1)c1ccccc1 (stereo unspecified)
- growth: 111%

SMILES: COc1ccc2c(c1)C(=O)/C(=C/c1ccc(O)cc1)O2
- growth: -28.5% (active)

SMILES: Cc1cc(C(=O)NN)c(C#N)c(=O)[nH]1
- growth: 122%

SMILES: Cc1ccc2[nH]c(=O)cc(-n3nncc3Cn3c4ccccc4c4ccccc43)c2c1
- growth: 94.7%

SMILES: C#C[C@]1(O)CC[C@H]2[C@@H]3CC=C4c5sc(Nc6cc(Cl)ccn6)nc5CC[C@]4(C)[C@H]3CC[C@@]21C
- growth: 28.6%

SMILES: O=C(Nc1ccccc1OC(=O)c1ccccc1)c1ccccc1
- growth: 59%

SMILES: COc1cc(C2CC(C3C(=O)N(C)C(=O)N(C)C3=O)=NN2C=O)cc(OC)c1OC (stereo unspecified)
- growth: 103%

SMILES: COc1c(C(=O)/C=C/c2ccc(C)o2)c(O)cc2occc12
- growth: 30.7%

SMILES: COc1ccc(-c2nc(SCC(C)C)nc(Nc3ccc([N+](=O)[O-])cc3)c2C#N)cc1
- growth: 93.4%

SMILES: COc1ccc2c(c1)sc1nc(-c3ccccc3)c(-c3cccnc3)n12
- growth: 90.1%

SMILES: C[N+]1(CCc2ccccc2)CCC(CCC2CC[N+](C)(CCc3ccccc3)CC2)CC1 (stereo unspecified)
- growth: 28.8%

SMILES: Cc1ccc2c(c1)nc(C)n2-c1ncnc2c1CC(C)c1cc(O)ccc1N2C (stereo unspecified)
- growth: 10%

SMILES: C[Se]C(=O)CC1=C2C=C(F)C=CC2/C(=C\c2ccc(S(C)=O)cc2)C1C (stereo unspecified)
- growth: -46.2% (active)

SMILES: C=C1C(=O)O[C@H]2[C@H]1CC/C(COC(=O)CCC(=O)NCCOCCOCC(=O)Nc1ccc(OC)c(C(N)=O)c1O)=C\CC[C@@]1(C)O[C@@H]21
- growth: -17.5% (active)

SMILES: Nc1nc(Nc2ccccc2SSc2ccccc2Nc2nc(N)nc(-c3ccc(I)cc3)n2)nc(-c2ccc(I)cc2)n1
- growth: 109%

SMILES: Clc1ccc(-c2cc(-c3ccccc3)nc(NCCNc3ccnc4cc(Cl)ccc34)n2)cc1
- growth: -79.6% (active)

SMILES: COc1cc(N)c2ncccc2c1Cl
- growth: 103%

SMILES: O=c1c2cc(F)ccc2sc2c(Nc3ccncc3)nc3ccccc3c12
- growth: 27.8%

SMILES: COc1ccc(C2CC(c3ccc(Nc4ccnc5cc(Cl)ccc45)cc3)=NN2C=O)cc1 (stereo unspecified)
- growth: 9.91% (active)

SMILES: O=C(Nc1nc(C(=O)N2CCN(C(c3ccccc3)c3ccccc3)CC2)cs1)c1ccc(NC2CCCCC2)c([N+](=O)[O-])c1
- growth: 104%

SMILES: COc1cc2nc(NC3CCCC3)nc(NC3CCN(C(C)C)CC3)c2cc1OC
- growth: 45.4%

SMILES: COc1cc(Cl)ccc1C
- growth: 64.9%

SMILES: O=C(NCc1ccccc1)C1CN(c2ccc(Cl)cc2)N(c2ccc(Cl)cc2)C1=O (stereo unspecified)
- growth: 71.5%

SMILES: N#Cc1c(NCc2ccccc2I)sc2c1CCCCC2
- growth: 97.1%

SMILES: O/N=C/c1cccs1
- growth: 106%

SMILES: CCN(CC)Cc1cc(Nc2ccnc3ccc(OC)cc23)ccc1O
- growth: -3.96% (active)

SMILES: O=C1c2ccccc2-c2c1c1cccnc1c(=O)n2C[C@H](O)CO
- growth: 88.4%

SMILES: CCC(C)[C@H]1OC(=O)[C@H](C(C)C)N(C)C(=O)[C@@H](C(C)C)OC(=O)[C@H](C(C)C)N(C)C(=O)[C@@H](C(C)CC)OC(=O)[C@H](C(C)C)N(C)C1=O (stereo partly specified)
- growth: -0.281% (active)

SMILES: CC[C@H](C)[C@H](N)C(=O)O
- growth: 99.9%

SMILES: CC(=O)N1N=C(c2ccc(-n3ccc(C(F)(F)F)n3)c(F)c2)CC1c1ccc[nH]1 (stereo unspecified)
- growth: 117%

SMILES: CN(C)c1ccc(/C=C/c2ccnc3ccccc23)cc1N
- growth: 5.88% (active)

SMILES: O=C1C(Cl)=C(N=Nc2c(Cl)c(O)c3ccccc3c2O)C(=O)c2ccccc21
- growth: 66.3%

SMILES: CCNCCCn1c2c(c3ccc([N+](=O)[O-])cc3c1=O)C(=O)c1cc(OC)cnc1-2
- growth: -34.3% (active)

SMILES: Cc1cc(C(C)(C)C)cc(C)c1CC1=NCCN1
- growth: 93.5%

SMILES: CCCCCCCCCCCCCCCC[N+]1(CC)CCCC1
- growth: -35.7% (active)

SMILES: COc1cc(/C=C2\C(=O)Nc3ccc(Br)cc32)cc(OC)c1OC
- growth: 16.9%

SMILES: CCN(CC)CCOC(COc1cc(C)cc(C)c1)COc1cc(C)cc(C)c1
- growth: 9.41% (active)

SMILES: N#Cc1nc(C#N)c(Sc2ccccc2)c(Sc2ccccc2)c1Sc1ccccc1
- growth: -73.9% (active)

SMILES: CCN1C(=O)N(CC)C2Nn3c(s/c(=C4\C(=O)N(C5CCCC5)c5ccccc54)c3=O)=NC21 (stereo unspecified)
- growth: 11%

SMILES: COc1cc(/C=C/c2cc(/C=C/c3ccc(O)c(OC)c3)n(C(=O)c3ccccc3Br)n2)ccc1O
- growth: 2.97% (active)

SMILES: CC(=O)O.CN1[CH-]N(Cc2ccc(C#N)cc2)c2ccccc21.[Ag+]
- growth: 97%

SMILES: NC(=O)c1c(NC(=O)/C=C/c2cccs2)sc2c1CCC(=O)C2
- growth: 37.2%

SMILES: CCNC(=O)Oc1ccc(/C(=C(/C)Cc2ccc(OC)cc2)c2ccc(OCCN3CCCC3)cc2)cc1
- growth: 61.9%

SMILES: Ic1ccccc1-c1ccccc1
- growth: 103%

SMILES: COC(=O)/C=C\C(=O)OC
- growth: 112%

SMILES: CNc1ncc2cc(-c3cc(NC(=O)NCCC(C)(C)C)c(F)cc3C)c(C)nc2n1
- growth: 52.7%

SMILES: O=c1oc2c(cc1-c1ccccc1)c[n+]([O-])c1ccccc21
- growth: 104%

SMILES: CC(C)c1ccc(-n2c(=S)[nH]c3sc4c(c3c2=O)CCC(=O)C4)cc1
- growth: 58.6%

SMILES: O=C(Nc1cccc(Cl)c1)Nc1ncc(CCNc2ncnc3ccsc23)s1
- growth: 6.87% (active)

SMILES: Cc1ccc(S(=O)(=O)Nc2c(Br)cc(Br)cc2C(N)=O)cc1
- growth: 102%

SMILES: Cc1nc2c(O)cccc2cc1CO
- growth: 95.2%

SMILES: CN(C)S(=O)(=O)c1oc(-c2ccccc2)nc1C#N
- growth: 35%

SMILES: CS(=O)(=O)Nc1cc(-c2ccc3ncc(C#N)c(Nc4cccc(Cl)c4F)c3c2)cnc1Cl
- growth: -45.3% (active)

SMILES: CC1=CC2C(C(O)CC3(C)C2CC(C)C32OCOC23COCO3)C2(C)C/C(=C/O)C(=O)C=C12 (stereo unspecified)
- growth: -16.2% (active)

SMILES: COc1ccccc1/C=C1\Oc2ccc(O)c(O)c2C1=O
- growth: 101%

SMILES: Nc1c(C(=O)Nc2ccccc2)sc2nc3c(cc12)CN(Cc1ccccc1)CC3
- growth: 76.2%

SMILES: C#CCNC(=O)[C@]1(C)CC[C@]2(C)CC[C@@H]3C(=CC[C@H]4[C@@]3(C)CC[C@H]3C(C)(C)C(=O)CC[C@]43C)[C@@H]2C1
- growth: 104%

SMILES: Nc1nc2c(c(=O)[nH]1)C(c1ccc3c(c1)OCO3)C=C(C(=O)O)N2 (stereo unspecified)
- growth: 107%

SMILES: COc1ccc(-c2ccc3c4c(cccc24)C(=O)N(N2C(=O)c4cccc5cccc(c45)C2=O)C3=O)cc1
- growth: 96.5%

SMILES: CCC(CC(C)C)Nc1ccc(NC(CC)CC(C)C)cc1 (stereo unspecified)
- growth: 71.3%

SMILES: COc1ccc(Cn2cc3c(c2-c2cc(OC)c(OC)c(OC)c2)CCc2cnoc2-3)cc1
- growth: 4.09% (active)

SMILES: CN(C)CCN1C(=O)c2cccc3c(/C=C/CN4C(=O)c5cccc6cccc(c56)C4=O)ccc(c23)C1=O
- growth: 88.9%

SMILES: N#Cc1c(-c2ccccc2)cc(-c2ccccc2)n(CCCCCC(=O)Nc2ccccc2N)c1=O
- growth: 62.8%

SMILES: O=S(=O)(/N=C1C=C/C(=N\S(=O)(=O)c2ccccc2)c2ccccc2\1)c1ccccc1
- growth: 79.3%

SMILES: C/C(=C(/c1ccc(Cl)cc1)c1ccc(OCCN2CCCC2)cc1)c1ccc(Cl)cc1
- growth: 91.1%

SMILES: O=P(O)(O)OCC1OC(n2cnc3c(NCc4ccccc4)ncnc32)C(O)C1O (stereo unspecified)
- growth: -28.6% (active)
